# Results as given in PubChem BioAssay AID504332 (National Center for Advancing Translational Sciences (NCATS), 2011).
# About 31,000 (8.9%) of roughly 350,000 compounds were called active. About 15% were inconclusive and are not listed. The sample holds actives, similar compounds and a random draw of the others, so the mix is not that of the screen. Unmarked numbers belong to inactive results. Calls come from the whole dose curve; as a rule, active = well fitted inhibition curve with a large enough effect; inconclusive = small, poorly fitted or top-dose-only effect; inactive = no such curve, though single readings can be large or run the other way.
# Molecular target: Histone-lysine N-methyltransferase EHMT2 (Homo sapiens) (UniProt Q96KQ7)
# Assay: qHTS Assay for Inhibitors of Histone Lysine Methyltransferase G9a; note: nearly all actives have a fitted effect of over 75% in size
# Conditions: G9a H3K9 monomethylation, AlphaScreen, 2 h; series mostly up to 102 µM; activity, negative = inhibition: at the top concentration
# Summary of the method: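 Signal arises when biotinylated H3K9 peptide, once monomethylated, bridges streptavidin donor and antibody-captured acceptor beads. Enzyme at 20 nM was preincubated 15 min with test compounds; peptide 500 nM and SAM 20 uM then reacted for 2 h.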
# % is set by controls: 0 for no effect and ±100 for the full control effect; potency is the fitted concentration of half-maximal effect.
# Histone-lysine N-methyltransferase EHMT2 (Homo sapiens), sequence (Q96KQ7 913-1193 limits assumed): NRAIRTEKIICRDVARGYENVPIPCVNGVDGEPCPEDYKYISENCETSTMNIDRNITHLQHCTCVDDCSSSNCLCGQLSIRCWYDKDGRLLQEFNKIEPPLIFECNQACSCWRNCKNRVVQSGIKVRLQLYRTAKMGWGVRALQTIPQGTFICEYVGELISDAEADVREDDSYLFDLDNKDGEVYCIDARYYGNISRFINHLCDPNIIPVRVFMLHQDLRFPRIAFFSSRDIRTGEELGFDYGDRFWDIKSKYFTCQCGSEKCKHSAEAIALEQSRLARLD
SMILES,"activity, negative = inhibition",Potency
COc1ccc(C(=O)CC2C(=O)N(C)C(=O)N(C)C2=O)cc1,–,2.24 µM (active)
CCCCCCCCCCCCn1ccc(=N)cc1,-31.1%,–
CC(C)C(N)C(=O)OCCOCn1cnc2c(=O)[nH]c(N)nc21 (stereo not given),-19.5% [at 2.33 µM],–
O=Cc1cn(Cc2ccc(F)cc2Cl)c2ccccc12,41.7% [at 59 µM],–
COc1cccc(C(=O)N2C[C@H]3C[C@@H](C2)c2cccc(=O)n2C3)c1,1.87% [at 12.7 µM],–
CCCn1c(C(=O)c2ccccc2OC)nc2ccccc21,1.61%,–
OCC#CC[N+]1(CC#Cc2ccccc2)CCCC1,15.5%,–
CC(=O)c1ccc(OC(NC(=O)Cc2ccccc2)C(Cl)(Cl)Cl)cc1 (stereo not given),-9.58%,–
CC(C)c1ccc(-n2c(O)c(/C=N/N3CCOCC3)c(=O)[nH]c2=S)cc1,–,50.1 µM (active)
C/C(CCc1c[nH]c2ccccc12)=N\O,13.7% [at 12.7 µM],–
Cc1cc(/C=C2/C(=O)NC(=O)N(Cc3ccco3)C2=O)c(C)n1-c1ccc(C(=O)O)cc1,–,35.5 µM (active)
CCCC[N+]1(C)C2CC(OC(=O)C(CO)c3ccccc3)CC1C1OC12 (stereo not given),inactive,–
O=c1c2ccccc2nc(-c2ccccc2)n1-c1ccccn1,0.769% [at 0.501 µM],–
COc1ccc(-n2c(O)c(C(C)=Nc3ccc4c(c3)CCC4)c(=O)[nH]c2=O)cc1,-22.6%,–
O=c1[nH]c(=O)n(CCc2ccccc2)c(O)c1/C=N/N1CCOCC1,4.98%,–
CCc1nc2ccccc2c(=O)n1-c1cccc(OC)c1,-1.25% [at 59 µM],–
O=C1NC(=O)N(CCc2ccc(F)cc2)C(=O)/C1=C/C=C/c1ccccc1,–,70.8 µM (active)
CN1CCN(Cc2ccccc2C(F)(F)F)CC1,-12.5% [at 59 µM],–
CCOC(=O)C1=C(C)OC(N)=C(C(=O)OC)C12C(=O)Nc1ccc(Br)cc12 (stereo not given),8.25% [at 2.33 µM],–
COC(=O)C1=C(c2ccc(F)cc2OCc2ccccc2)C[C@@H]2CC[C@H]1N2C(=O)NCc1ccc(Cl)cc1,8.03% [at 2.33 µM],–
CC1=CC(=Cc2sc3ccccc3[n+]2C)C=C(C)O1,–,50.1 µM (active)
Cc1ccc(P(=S)(c2ccc(C)o2)N2CCOCC2)o1,-35.9% [at 12.7 µM],–
CNC(=O)O/N=C(\N)Cc1csc2ccccc12,20.1% [at 59 µM],–
CCNC[C@H](O)c1cccc(O)c1,5.63% [at 21.5 µM],–
Cn1c(O)c(C=Nc2ccc3c(c2)CCC3)c(=O)n(C)c1=O,-5.96% [at 59 µM],–
COc1ccc(-c2nc(CS(=O)CC(=O)N3CCC4(CC3)OCCO4)c(C)o2)cc1 (stereo not given),-4.28% [at 12.7 µM],–
C[C@]12CC[C@H](O)C[C@H]1CC[C@@H]1C2CC[C@]2(C)[C@@H](C3=CC(=O)OC3)[C@@H](O)C[C@]12O (stereo not given in full),-8.99% [at 2.33 µM],–
COC(=O)C1=C(c2ccc3ccccc3c2)C[C@@H]2CC[C@H]1N2C(=O)NCCO,26.7% [at 2.33 µM],–
COc1cc(-n2c(=S)[nH]c3ccc(C)cc3c2=O)c(Cl)cc1Cl,20.4% [at 12.7 µM],–
Cc1ccc(-c2cc(C(=O)N3CCC4(CC3)OCCO4)no2)cc1,-1.09%,–
